Screening results: PubChem BioAssay, National Center for Advancing Translational Sciences (NCATS)
Sampled rows, rich in hits. Any-hit rate of the full collection: about 0.4%.
GAA glycogen mod = qHTS Assay for Inhibitors and Activators of Human alpha-Glucosidase Cleavage of Glycogen; Lysosomal alpha-glucosidase (Homo sapiens), P10253; recombinant GAA, glycogen substrate, Amplex Red glucose oxidase fluorescence; Potency, µM (titrated, usually from 76.4 µM), for inactives: at the highest dose activity change, negative = inhibition, most hits filed as inhibitors; hit rate 0.38% among 300,000;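 also: potency is read from the fitted curve at half-maximal effect; 0% = full enzyme reaction and -100% = no-enzyme basal signal; the screen sought inhibitors and activators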
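Natural-substrate format: glycogen cleavage by 4 nM human enzyme, glucose read by Amplex Red coupling (Ex 573, Em 610 nm). Normalized to enzyme and no-enzyme controls.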
GAA inhib = qHTS Assay for Inhibitors of Human alpha-Glucosidase as a Potential Chaperone Treatment of Pompe Disease; Lysosomal alpha-glucosidase (Homo sapiens), P10253; purified human GAA, 4-MU-alpha-glucoside fluorescence; Potency, µM (series often up to 76.9 µM), for inactives: at the highest dose activity change, negative = inhibition, actives largely listed as inhibitors; hit rate 0.005% among 200,000;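 also: potency is read from the fitted curve at half-maximal effect; plate controls were uninhibited enzyme wells for no effect and no-enzyme background for full effect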
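Fluorogenic assay: 4 nM human alpha-glucosidase with 400 uM 4-methylumbelliferyl-alpha-D-pyranoside in 50 mM citrate/phosphate, 0.005% Tween-20, pH 5.0, 20 min at room temperature. Compounds tested up to 77 uM; AC50 from Hill fits.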
aGlu spleen mod = qHTS Assay for Inhibitors and Activators of Human alpha-Glucosidase From Spleen Homogenate; Lysosomal alpha-glucosidase (Homo sapiens), P10253; human spleen homogenate, 4-MU-alpha-glucoside fluorescence; Potency, µM (titrated, usually from 79.9 µM), without a hit: at the top dose activity change, negative = inhibition, hits mostly inhibitors; hit rate 0.006% among 240,000; AID 2112, 2009;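 also: potency is read from the fitted curve at half-maximal effect; 0% = enzyme with vehicle and -100% = no enzyme basal signal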
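Human spleen homogenate (1 ug) incubated with compounds and 1 mM 4-methylumbelliferyl-alpha-D-glucopyranoside in pH 5.0 citrate/phosphate buffer, 37 C, 40 min. Stopped at pH 10; 4-MU fluorescence (Ex 365/Em 440 nm); AC50 by Hill fit.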
aGal spleen mod = qHTS Assay for Inhibitors and Activators of Human alpha-Galactosidase From Spleen Homogenate; Potency, µM (highest dose often 80 µM), for the others: at the top dose activity change, negative = inhibition, hits mostly inhibitors; human spleen homogenate, 4MU-alpha-Gal fluorescence, 40 min; AID 2107, 2009; Alpha-galactosidase A (Homo sapiens), P06280; hit rate 0.008% among 240,000;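 also: potency is read from the fitted curve at half-maximal effect; 0% = enzyme with vehicle and -100% = no enzyme basal signal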
Target sequence (P06280 32-429 limits assumed): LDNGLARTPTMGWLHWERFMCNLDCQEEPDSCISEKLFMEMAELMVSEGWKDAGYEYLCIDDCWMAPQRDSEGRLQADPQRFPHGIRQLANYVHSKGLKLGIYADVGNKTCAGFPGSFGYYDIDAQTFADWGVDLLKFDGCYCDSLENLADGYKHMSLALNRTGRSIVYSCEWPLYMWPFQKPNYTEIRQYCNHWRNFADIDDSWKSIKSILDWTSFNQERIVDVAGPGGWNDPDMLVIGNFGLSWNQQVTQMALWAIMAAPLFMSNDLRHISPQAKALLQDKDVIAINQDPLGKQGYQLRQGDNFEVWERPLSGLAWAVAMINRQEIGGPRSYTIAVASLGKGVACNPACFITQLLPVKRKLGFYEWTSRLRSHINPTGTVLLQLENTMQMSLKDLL
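Fluorogenic readout (Ex 365/Em 440 nm) of 4-methylumbelliferone released from 1 mM 4-MU-alpha-galactoside by spleen homogenate, 40 min at 37C, pH 5.0. Data normalized to no-enzyme and enzyme controls; Hill-equation AC50 from compound titrations.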
GLA inh pH 4.5 = qHTS Assay for Inhibitors of Human alpha-Galactosidase at pH 4.5 | 230,000 tested, under 10 active | activity change, negative = inhibition, % at 105 µM | purified enzyme, 4-MU-alpha-Gal fluorescence, pH 4.5 | Alpha-galactosidase A (Homo sapiens), P06280 | AID 1467, 2008;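 also: 0% = full activity with enzyme and -100% = basal without enzyme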
* = called active by the depositor; ? = inconclusive; . = no result given; [ ] = another dose, or the depositor's remark. Calls follow the shape of the dose curve; as a rule, active = well fitted curve in the direction sought with a large enough effect; inconclusive = small, poorly fitted or top-dose-only effect, or another doubt; inactive = no such curve, though single readings can be large; an effect the other way counts as inactive or inconclusive.

SMILES | GAA glycogen mod | GAA inhib | aGlu spleen mod | aGal spleen mod | GLA inh pH 4.5
CCc1cccc(NC(=O)Nc2cccs2)c1 | 28.2µM* | 0.6% | 1.9% | 2.2% | -14.6
CCOC(=O)c1ccccc1N1C(=O)CSC1=S | 28µM* | -0.3% | -6.3% | 11.6% | -6.8
O=C(O)c1cccc(Cl)c1Cl | . | . | 1.9% | -10.4% | .
Cc1ccc(-c2nnc(Nc3ccc(O)cc3)c3ccccc23)cc1S(=O)(=O)NCC1CCCO1 (centres undefined) | 15.8µM* | . | . | . | .
O=C(O)c1cc(-c2ccc(/C=N/Nc3ccc(Cl)cc3)o2)ccc1Cl | 28.2µM* | 2.7% | -11.8% | -16.4% | 5.0
C=CC[n+]1c(-c2ccc(OC)cc2)csc1NNC(=O)Nc1ccccc1 | 20µM* | -9.5% | 2.0% | 6.0% | 0.6
CCCn1c(CNc2ccccc2O)nc2ccccc21 | 12.5µM* | -8.8% | -2.8% | 1.4% | -10.1
Clc1ccc(Nc2c(-c3cccs3)nc3ccc(Cl)cn23)cc1 | -0.1%[76.3 µM] | . | . | . | .
COc1ccc(CNc2ncncc2-c2ccc3c(c2)OCO3)c(OC)c1 | . | . | -0.8% | 0.8% | -1.4
CCC1CN2CCC1CC2[C@@H](NC(=S)Nc1cc(C(F)(F)F)cc(C(F)(F)F)c1)c1cccc2ccc(OC)cc12 (some centres undefined) | . | . | -3.7% | 8.3% | -7.4
O=C1CC(N2CCN(c3ccc(O)cc3)CC2)C(=O)N1c1ccc2c(c1)OCO2 (centres undefined) | 15.8µM* | 12.2% | 3.2% | -5.7% | -0.5
COc1ccc(NCN2C(=O)C3C4C=CC(C4)C3C2=O)cc1 (centres undefined) | 28µM* | -1.9% | -3.8% | 2.0% | -2.7
O=C(O)c1cccc(N/N=C/c2cccc3ccccc23)c1 | 31.6µM* | . | . | . | .
CCCCc1c(C)nc2c(-c3ccc(OC)cc3)c(C)[nH]n2c1=O | 8.9%[76.3 µM] | . | . | . | .
Oc1ccc(/C=N/Nc2nccnc2Cl)c(O)c1 | 11.2µM* | -4.1% | -2.1% | -1.8% | 2.1
CCOC(=O)c1c(OCC)[nH]c2ccc(O)cc12 | 6.31µM* | -4.2% | -3.9% | 4.2% | 5.4
O=S1(=O)CC/C(=N\Nc2ccccc2)c2ccsc21 | 25.1µM* | 4.4% | -16.8% | -9.1% | 2.6
COc1cc(O)c2c(c1)oc(=O)c1c3cc(O)c(O)cc3oc21 | . | . | -9.8% | 1.2% | .
COc1ccc(C(=O)CN2C(=O)c3ccccc3S2(=O)=O)cc1Br | -10.6%[76.3 µM] | . | . | . | .
COc1ccc(C(=O)COC(=O)CN2CC(=O)Oc3ccccc32)cc1Br | 3.14µM* | 5.9% | -4.5% | -3.1% | 2.6
COc1ccc(C2=C(C)C(=NCc3ccc(OC(C)C)cc3)NS2(=O)=O)cc1 | -12.2%[76.3 µM] | . | . | . | .
CCOc1cc(/C=C2\C(=O)N(Cc3ccc(C)cc3)C(C)=C2C(=O)OC)ccc1O | 17.6µM* | 1.2% | -0.3% | 7.1% | -26.3
CCC1CN(C(=O)N2CCC(C(=O)NCCc3ccccc3Cl)CC2)c2cc(C)ccc2O1 (centres undefined) | -15.0%[76.3 µM] | . | . | . | .
CCCn1c(CNC(=O)c2ccc(F)cc2)nc2ccccc21 | 15.7%[76.3 µM] | . | . | . | .
O=C(N/N=C/C1CCCCC1)c1ccccn1 | ? | -3.9% | 4.5% | 6.3% | -6.2
SMILES | GAA glycogen mod | GAA inhib | aGlu spleen mod | aGal spleen mod | GLA inh pH 4.5
O=C(N/N=C/C1CCCCC1)c1cc(Cl)ccc1O | 35.5µM* | -18.4% | -4.6% | -2.0% | 4.0
Oc1ccc(/C=N/Nc2ncc(Br)cn2)c(O)c1 | 28.2µM* | -8.5% | 8.1% | 9.4% | -11.7
O=C(CN1C(=O)c2ccccc2S1(=O)=O)c1ccc(O)c(O)c1 | 14.1µM* | . | -0.1% | -1.6% | 2.6
O=C(c1ccc2c(c1)OCO2)N1CCN(c2ccccc2)CC1 | 6.8% | -5.9% | 4.0% | 3.6% | -5.6
Brc1csc(/C=N/Nc2nc3ccccc3s2)c1 | ? | -2.3% | -1.7% | 1.2% | -7.5
COC(=O)C/C=C\[C@@H](C)[C@@H](CO)NS(=O)(=O)c1ccc(C)cc1 | . | . | -3.7%[17.4 µM] | 1.6%[17.5 µM] | .
O=C(N/N=C/c1ccncc1)c1cccc(N/N=C/c2ccncc2)c1 | -3.1% | 0.0% | -2.3% | -9.1% | -5.3
COC(=O)c1cc(NCc2ccc3c(c2)OCO3)ccc1N1CCOCC1 | ? | -7.5% | -5.0% | 3.7% | -1.8
CC1C(=O)NN=C1C(=O)N/N=C\c1ccc(O)cc1O (centres undefined) | -2.0% | 0.0% | -8.2% | -5.7% | -4.4
Cc1ccc(-c2cc(C(=O)Nc3c(C(=O)c4ccccc4)oc4ccccc34)no2)cc1F | 13.7%[76.3 µM] | . | . | . | .
O=C(CN1C(=O)COc2ccc(S(=O)(=O)N3CCCCCC3)cc21)NCCc1ccccc1 | 13.3%[76.3 µM] | . | . | . | .
O=C1CC(N2CCCCCC2)C(=O)N1c1ccc2c(c1)OCO2 (centres undefined) | -1.2% | -7.9% | 4.8% | 4.8% | -2.0
Cc1ccc(NC(=O)c2nc[nH]c2C(=O)N[C@@H](C)c2ccccc2)cc1 | -0.5% | . | -1.3% | 1.0% | 2.4
Cc1ccc(/C=N/Nc2cccc(C(=O)O)c2)s1 | -0.4% | -2.4% | -3.0% | 6.8% | 1.1
Cc1ccsc1CCN1C(=O)N(c2ccc(F)cc2)C(=O)C1CC(=O)Nc1ccccc1 (centres undefined) | -20.3%[76.3 µM] | . | . | . | .
Oc1ccc(Nc2ncnc3ccccc23)cc1 | 22.4µM* | . | . | . | .
Cc1ccc(NC(=O)c2[nH]cnc2C(=O)NN)cc1 | 20µM* | ? | -5.3% | -1.8% | 5.4
Oc1ccc(Br)cc1/C=N/Nc1ncc(-c2ccccc2)cn1 | 5.3% | 2.4% | 1.3% | 2.6% | -1.4
[O-][n+]1onc2c1CCC1N(O)C(c3ccccc3)CC21O (centres undefined) | 28µM* | 0.7% | -2.0% | -9.4% | -6.1
CC(=O)Nc1ccc(Nc2nnc(-c3ccc(C)c(S(=O)(=O)NCCO)c3)c3ccccc23)cc1 | -9.9%[76.3 µM] | . | . | . | .
O=C(O)c1cc(NCc2ccc3c(c2)OCO3)ccc1N1CCOCC1 | 4.97µM* | -0.5% | 5.0% | 7.8% | 5.4
O=C1CCCC2=C1Sc1ccccc1N2 | 7.08µM* | . | 8.1% | 4.5% | 3.2
CN(c1ncnc2onc(-c3cccc(Cl)c3)c12)C1CCCCC1 | -21.0%[76.3 µM] | . | . | . | .
CCOC(=O)C1CCCN(c2nc3ccccc3nc2C(C#N)C(=O)OCC)C1 (centres undefined) | -2.4% | 0.0% | -3.3% | -8.3% | 1.4
